The results in this text go back to article PMC7862700, “An all-to-all approach to the identification of sequence-specific readers for epigenetic DNA modifications on cytosine”.

Assay in all cases: DAPPL (digital affinity profiling via proximity ligation, sequencing); 10 mM Tris-HCl pH 7.5, 50 mM NaCl, 1 mM DTT, 4% glycerol, room temperature, 30 min; GST-TFs on glutathione beads, 16-mer random dsDNA library, 0.1% formaldehyde crosslink after washing; high values mean tight binding
What all share (settings): protein: recombinant; tags: N-terminal GST; dsDNA, one strand shown

One assay concerns the target T1, FLI1 (Homo sapiens, UniProt Q01543 1-452).
T1 sequence: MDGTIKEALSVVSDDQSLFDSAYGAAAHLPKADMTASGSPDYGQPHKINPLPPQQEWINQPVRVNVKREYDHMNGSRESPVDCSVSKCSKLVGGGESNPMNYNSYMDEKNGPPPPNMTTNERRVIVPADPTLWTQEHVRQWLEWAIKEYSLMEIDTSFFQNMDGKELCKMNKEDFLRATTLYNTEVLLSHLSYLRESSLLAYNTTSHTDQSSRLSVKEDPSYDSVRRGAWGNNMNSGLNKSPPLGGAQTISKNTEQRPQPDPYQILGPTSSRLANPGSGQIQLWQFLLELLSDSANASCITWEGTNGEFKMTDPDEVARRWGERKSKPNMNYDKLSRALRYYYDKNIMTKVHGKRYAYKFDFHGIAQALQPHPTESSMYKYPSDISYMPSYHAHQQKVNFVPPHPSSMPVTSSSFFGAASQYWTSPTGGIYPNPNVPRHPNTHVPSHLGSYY
A digest of the protocol: (§1)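 After expression in yeast as GST fusions, human transcription factors were bound to glutathione beads, DNA-barcoded and mixed with a tag-only sample. The pools were incubated with 200 nmole of a 16-mer random double-stranded DNA library in Tris/NaCl/DTT/glycerol buffer (30 min, room temperature), washed and crosslinked with 0.1% formaldehyde. Proximity ligation with BsaI/T4 ligase ran for 1 h at 37 °C, before PCR amplification and sequencing on an Illumina NextSeq500. Binding signal is a hexamer's read frequency for a factor divided by its frequency for the tag-only sample.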

The target in another assay is T2, ELK1 (Homo sapiens, UniProt P19419 1-428).
T2 sequence: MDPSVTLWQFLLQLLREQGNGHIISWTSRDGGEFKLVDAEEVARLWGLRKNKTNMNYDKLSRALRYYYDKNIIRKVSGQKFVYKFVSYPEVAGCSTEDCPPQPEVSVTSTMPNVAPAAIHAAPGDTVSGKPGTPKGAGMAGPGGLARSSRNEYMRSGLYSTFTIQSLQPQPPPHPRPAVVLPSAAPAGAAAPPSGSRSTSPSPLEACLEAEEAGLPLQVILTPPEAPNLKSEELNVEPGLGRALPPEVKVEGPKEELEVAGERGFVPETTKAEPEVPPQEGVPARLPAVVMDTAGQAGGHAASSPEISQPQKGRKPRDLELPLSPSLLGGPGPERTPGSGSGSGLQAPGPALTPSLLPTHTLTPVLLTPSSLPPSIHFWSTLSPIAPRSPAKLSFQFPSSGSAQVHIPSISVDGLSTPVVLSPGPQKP
Put shortly:
as §1

Another assay deals with T3, GABPA (Homo sapiens, UniProt Q06546 1-454).
T3 sequence: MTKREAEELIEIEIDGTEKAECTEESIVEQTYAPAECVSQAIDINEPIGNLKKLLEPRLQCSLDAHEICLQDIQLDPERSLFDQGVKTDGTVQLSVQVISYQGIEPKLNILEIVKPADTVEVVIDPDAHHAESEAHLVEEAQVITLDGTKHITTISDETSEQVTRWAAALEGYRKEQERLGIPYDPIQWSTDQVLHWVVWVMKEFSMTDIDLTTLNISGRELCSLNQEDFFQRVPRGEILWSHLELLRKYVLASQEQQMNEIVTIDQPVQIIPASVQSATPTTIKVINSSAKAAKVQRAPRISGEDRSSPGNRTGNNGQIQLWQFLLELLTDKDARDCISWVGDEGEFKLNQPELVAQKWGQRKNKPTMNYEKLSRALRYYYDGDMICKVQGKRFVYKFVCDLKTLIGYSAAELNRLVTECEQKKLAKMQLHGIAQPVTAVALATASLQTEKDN
Put shortly: as §1

Another assay addresses T4, ERG (Homo sapiens, UniProt P11308 1-479).
T4 sequence: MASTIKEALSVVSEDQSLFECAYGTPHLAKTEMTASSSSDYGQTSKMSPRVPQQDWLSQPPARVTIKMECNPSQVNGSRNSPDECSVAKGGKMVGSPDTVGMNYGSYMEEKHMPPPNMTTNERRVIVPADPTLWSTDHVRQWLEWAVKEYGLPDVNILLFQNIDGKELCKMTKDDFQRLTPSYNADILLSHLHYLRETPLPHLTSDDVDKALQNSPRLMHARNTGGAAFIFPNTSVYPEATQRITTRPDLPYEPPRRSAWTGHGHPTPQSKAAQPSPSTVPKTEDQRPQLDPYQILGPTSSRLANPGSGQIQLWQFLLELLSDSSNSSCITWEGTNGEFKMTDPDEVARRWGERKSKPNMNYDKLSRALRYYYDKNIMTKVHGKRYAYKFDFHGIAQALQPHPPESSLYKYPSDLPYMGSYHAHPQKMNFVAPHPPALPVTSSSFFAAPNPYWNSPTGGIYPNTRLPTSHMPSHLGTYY
A digest of the protocol: as §1

For a further assay, the target named is ELF1 (Homo sapiens, UniProt P32519 1-619). A digest of the protocol: as §1
Chain of ELF1 (P32519 whole entry): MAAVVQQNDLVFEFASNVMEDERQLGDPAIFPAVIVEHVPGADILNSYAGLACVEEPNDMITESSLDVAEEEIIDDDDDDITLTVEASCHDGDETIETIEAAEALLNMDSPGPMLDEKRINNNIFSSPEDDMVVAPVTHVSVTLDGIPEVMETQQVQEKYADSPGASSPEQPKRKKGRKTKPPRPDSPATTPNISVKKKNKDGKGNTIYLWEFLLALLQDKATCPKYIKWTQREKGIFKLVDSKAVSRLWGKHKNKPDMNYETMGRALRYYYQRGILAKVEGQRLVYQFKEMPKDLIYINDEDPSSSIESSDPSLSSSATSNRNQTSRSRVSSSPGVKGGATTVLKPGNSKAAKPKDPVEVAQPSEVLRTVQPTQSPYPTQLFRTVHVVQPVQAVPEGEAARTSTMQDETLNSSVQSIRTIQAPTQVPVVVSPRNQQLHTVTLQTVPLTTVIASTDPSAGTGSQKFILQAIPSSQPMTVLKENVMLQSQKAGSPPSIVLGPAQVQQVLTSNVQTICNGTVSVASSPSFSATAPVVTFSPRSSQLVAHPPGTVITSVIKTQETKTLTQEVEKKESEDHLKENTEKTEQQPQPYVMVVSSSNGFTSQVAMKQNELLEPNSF
A further assay addresses T5, EHF (Homo sapiens, UniProt Q9NZC4 1-300).
T5 sequence: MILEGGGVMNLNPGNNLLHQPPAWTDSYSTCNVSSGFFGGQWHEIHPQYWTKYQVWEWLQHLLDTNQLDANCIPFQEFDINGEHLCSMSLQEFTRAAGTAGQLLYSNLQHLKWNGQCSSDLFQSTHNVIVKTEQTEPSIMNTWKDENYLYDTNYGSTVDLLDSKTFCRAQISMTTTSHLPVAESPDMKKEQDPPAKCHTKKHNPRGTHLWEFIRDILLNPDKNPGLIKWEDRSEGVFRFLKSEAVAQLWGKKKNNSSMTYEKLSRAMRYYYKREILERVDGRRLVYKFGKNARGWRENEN
Put shortly: as §1

For a further assay, the target named is SPI1 (Homo sapiens, UniProt P17947 1-270). A digest of the protocol: as §1
The next assay concerns the target SPIB (Homo sapiens, UniProt Q01892 1-262). A digest of the protocol:
as §1

The target in another assay is T6, ELK3 (Homo sapiens, UniProt P41970 1-407).
T6 sequence: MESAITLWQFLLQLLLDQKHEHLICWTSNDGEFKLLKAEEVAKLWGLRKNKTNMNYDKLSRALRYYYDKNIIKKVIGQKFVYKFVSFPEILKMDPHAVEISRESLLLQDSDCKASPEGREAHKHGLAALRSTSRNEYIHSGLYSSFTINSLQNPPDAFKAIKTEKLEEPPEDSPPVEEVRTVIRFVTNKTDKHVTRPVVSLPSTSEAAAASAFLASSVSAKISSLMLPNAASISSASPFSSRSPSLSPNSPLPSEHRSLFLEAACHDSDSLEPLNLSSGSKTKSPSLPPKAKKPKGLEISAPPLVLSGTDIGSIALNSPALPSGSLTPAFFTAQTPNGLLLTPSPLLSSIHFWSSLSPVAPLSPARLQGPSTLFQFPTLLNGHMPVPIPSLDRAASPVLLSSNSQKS
Put shortly:
as §1

Chain of SPIB (Q01892 whole entry): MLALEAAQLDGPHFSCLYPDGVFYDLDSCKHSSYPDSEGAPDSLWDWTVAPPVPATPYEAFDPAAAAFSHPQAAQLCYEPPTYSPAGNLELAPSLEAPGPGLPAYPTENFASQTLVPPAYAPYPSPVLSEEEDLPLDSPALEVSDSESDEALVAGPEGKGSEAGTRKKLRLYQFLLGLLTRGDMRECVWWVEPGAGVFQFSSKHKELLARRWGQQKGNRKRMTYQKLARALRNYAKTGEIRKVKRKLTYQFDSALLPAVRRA

For GAAAAT, the binding signal was 1.16 fold enrichment (6-mer frequency, TF over GST control) with FLI1; 1.07 fold enrichment (6-mer frequency, TF over GST control) in the assay with ELK1; 1.16 fold enrichment (6-mer frequency, TF over GST control) with GABPA; 1.07 fold enrichment (6-mer frequency, TF over GST control) with ERG; 1.04 fold enrichment (6-mer frequency, TF over GST control) with ELF1; 1.14 fold enrichment (6-mer frequency, TF over GST control) with EHF. Also, the binding signal with SPI1 is 1.14 fold enrichment (6-mer frequency, TF over GST control); with SPIB it was 1.18 fold enrichment (6-mer frequency, TF over GST control); with ELK3, 1.04 fold enrichment (6-mer frequency, TF over GST control).
Regarding AATTCG, the binding signal is 1.29 fold enrichment (6-mer frequency, TF over GST control) with FLI1; 1.26 fold enrichment (6-mer frequency, TF over GST control) in the assay with ELK1; 1.24 fold enrichment (6-mer frequency, TF over GST control) with GABPA; 1.3 fold enrichment (6-mer frequency, TF over GST control) with ERG; 1.29 fold enrichment (6-mer frequency, TF over GST control) with ELF1; 1.23 fold enrichment (6-mer frequency, TF over GST control) in the assay with EHF. In addition, the binding signal in the assay with SPI1 is 1.13 fold enrichment (6-mer frequency, TF over GST control); in the assay with SPIB, 1.38 fold enrichment (6-mer frequency, TF over GST control); in the assay with ELK3, 1.29 fold enrichment (6-mer frequency, TF over GST control).
Take TAAACT: the binding signal was 1.13 fold enrichment (6-mer frequency, TF over GST control) with FLI1; 1.24 fold enrichment (6-mer frequency, TF over GST control) with ELK1; 1.19 fold enrichment (6-mer frequency, TF over GST control) with GABPA; 1.14 fold enrichment (6-mer frequency, TF over GST control) with ERG; 1.13 fold enrichment (6-mer frequency, TF over GST control) in the assay with ELF1; 1.15 fold enrichment (6-mer frequency, TF over GST control) in the assay with EHF. Further, the binding signal in the assay with SPI1 was 1.15 fold enrichment (6-mer frequency, TF over GST control); in the assay with SPIB it was 1.23 fold enrichment (6-mer frequency, TF over GST control); with ELK3, 1.27 fold enrichment (6-mer frequency, TF over GST control).
For TTTGAA, the binding signal was 1.22 fold enrichment (6-mer frequency, TF over GST control) with FLI1; 1.09 fold enrichment (6-mer frequency, TF over GST control) in the assay with ELK1; 1.2 fold enrichment (6-mer frequency, TF over GST control) in the assay with GABPA; 1.21 fold enrichment (6-mer frequency, TF over GST control) in the assay with ERG; 1.23 fold enrichment (6-mer frequency, TF over GST control) in the assay with ELF1; 1.24 fold enrichment (6-mer frequency, TF over GST control) with EHF. The binding signal is 1.2 fold enrichment (6-mer frequency, TF over GST control) with SPI1; 1.2 fold enrichment (6-mer frequency, TF over GST control) with SPIB; 1.17 fold enrichment (6-mer frequency, TF over GST control) in the assay with ELK3.
As to TCATTT, the binding signal with FLI1 is 1.36 fold enrichment (6-mer frequency, TF over GST control); in the assay with ELK1, 1.33 fold enrichment (6-mer frequency, TF over GST control); in the assay with GABPA it was 1.19 fold enrichment (6-mer frequency, TF over GST control); with ERG, 1.35 fold enrichment (6-mer frequency, TF over GST control); with ELF1, 1.25 fold enrichment (6-mer frequency, TF over GST control); with EHF, 1.36 fold enrichment (6-mer frequency, TF over GST control). For the same sequence, the binding signal was 1.5 fold enrichment (6-mer frequency, TF over GST control) in the assay with SPI1; 1.34 fold enrichment (6-mer frequency, TF over GST control) with SPIB; 1.16 fold enrichment (6-mer frequency, TF over GST control) in the assay with ELK3.
For the sequence CGTAAT, the binding signal is 1.19 fold enrichment (6-mer frequency, TF over GST control) with FLI1; 1.14 fold enrichment (6-mer frequency, TF over GST control) in the assay with ELK1; 1.13 fold enrichment (6-mer frequency, TF over GST control) with GABPA; 1.19 fold enrichment (6-mer frequency, TF over GST control) in the assay with ERG; 1.18 fold enrichment (6-mer frequency, TF over GST control) in the assay with ELF1; 1.13 fold enrichment (6-mer frequency, TF over GST control) with EHF. The binding signal with SPI1 is 1.16 fold enrichment (6-mer frequency, TF over GST control); with SPIB it was 1.19 fold enrichment (6-mer frequency, TF over GST control); in the assay with ELK3, 1.04 fold enrichment (6-mer frequency, TF over GST control).
Regarding TAATTG, the binding signal in the assay with FLI1 was 1.38 fold enrichment (6-mer frequency, TF over GST control); with ELK1, 1.43 fold enrichment (6-mer frequency, TF over GST control); with GABPA, 1.38 fold enrichment (6-mer frequency, TF over GST control); with ERG, 1.27 fold enrichment (6-mer frequency, TF over GST control); with ELF1 it was 1.3 fold enrichment (6-mer frequency, TF over GST control); with EHF it was 1.37 fold enrichment (6-mer frequency, TF over GST control). Further, the binding signal is 1.47 fold enrichment (6-mer frequency, TF over GST control) with SPI1; 1.37 fold enrichment (6-mer frequency, TF over GST control) with SPIB; 1.5 fold enrichment (6-mer frequency, TF over GST control) with ELK3.
CTTTGT: the binding signal in the assay with FLI1 is 1.34 fold enrichment (6-mer frequency, TF over GST control); with ELK1 it was 1.3 fold enrichment (6-mer frequency, TF over GST control); with GABPA, 1.2 fold enrichment (6-mer frequency, TF over GST control); in the assay with ERG, 1.27 fold enrichment (6-mer frequency, TF over GST control); with ELF1, 1.36 fold enrichment (6-mer frequency, TF over GST control); with EHF it was 1.48 fold enrichment (6-mer frequency, TF over GST control). Moreover, the binding signal with SPI1 is 1.36 fold enrichment (6-mer frequency, TF over GST control); with SPIB it was 1.22 fold enrichment (6-mer frequency, TF over GST control); in the assay with ELK3, 1.29 fold enrichment (6-mer frequency, TF over GST control).
